# According to PubChem BioAssay AID686978 (National Center for Advancing Translational Sciences (NCATS), 2013):
# Out of some 420,000 compounds screened, about 64,000 (15%) were called active. Inconclusive results (about 27%) are left out. Calls follow the shape of the dose curve; as a rule, active = well fitted inhibition curve with a large enough effect; inconclusive = small, poorly fitted or top-dose-only effect; inactive = flat fitted curve, though single readings scatter. A selection follows.
# Experiment: qHTS for Inhibitors of human tyrosyl-DNA phosphodiesterase 1 (TDP1): qHTS in cells in absence of CPT; also: nearly all actives have a fitted effect of over 55% in size
# Details: DT40 Tdp1-/- hTDP1 cells, no CPT, ATP luminescence, 48 h; activity change, negative = growth inhibition: at 46.2 µM (top of the series)
# Excerpt: Human tyrosyl-DNA phosphodiesterase 1 (TDP1) is a novel repair gene, and we propose to use it as a new target for anticancer drug development. TDP1 is not an essential protein, but under treatment with topoisomerase I poison (camptothecin: CPT), TDP1 works as a critical factor for cell survival. To directly identify novel TDP1 inhibitors active in a cellular environment, we have knocked-out the Tdp1 gene in chicken DT40 cells (Tdp1-/-) and generated a complemented counterpart cells that contains a stable transfection of the human TDP1 gene (Tdp1-/-;hTDP1 cells). For the primary screen, Tdp1-/-;hTDP1 cells will be exposed to small molecules in the presence or absence of CPT, and their growth kinetics will be evaluated after 48 hours by measuring ATP activity. […] The hit compounds will then be evaluated in the presence or absence of CPT using Tdp1-/- cells. […] In tertiary assays, biochemical gel-based assays will be used to assess whether the hit compounds specifically target TDP1.
# To this end, we have screened this cell line against the MLSMR in two primary screens. In one screen we add CPT and in the other we screen in the absence of CPT; this AID represents the screen where CPT was absent.
# NIH Chemical Genomics Center [NCGC]
# NIH Molecular Libraries Probe Centers Network [MLPCN]
# Assay Submitter (PI): Yves Pommier, NCI
# DT40-hTDP1 cells without 20 nM Camptothecin (add 20 microL of DMSO in 1 L of cell culture medium) were dispensed at 400 cells/5microL/well in tissue culture treated 1536-well white wall/solid bottom assay plates (Greiner Bio-One North America, NC, U.S.A.) using a Multidrop Combi 8 channel dispenser (Thermo Fisher, Waltham, MA, USA). 23 nL compounds and controls were transferred using the pin tool (Kalypsys, San Diego, CA, USA) to the assay plates. The assay plates were then incubated at 37 masculineC for a minimum 48 hr. Three microL of Cell Titer Glo solution was added to the plates and incubated at RT in dark for 30 min. Luminescence was read using ViewLux (Perkin Elmer) with 1 sec exposure slow speed, high gain and 2x binning.
# % is scaled to controls: 0 for no effect and ±100 for the full control effect; potency is read from the fitted curve at half-maximal effect.
SMILES,"activity change, negative = growth inhibition",Potency
NC1=C([N+](=O)[O-])C(c2ccccc2)C2=C(CCCC2=O)O1 (stereo unspecified),2.25% (inactive),
CC(C)C[C@@H](COCc1ccc(Cl)cc1)N1CCN(C(=O)c2ccc(Cl)cc2Cl)CCC1=O,,16.4 µM (active)
Cc1ccc2cccc(OCCCOc3ccccc3CO)c2n1,,23.1 µM (active)
CC(=O)c1cccc(NC(=O)C2CCCN2S(=O)(=O)c2cccc3nsnc23)c1 (stereo unspecified),-1.49% (inactive),
COC(=O)CN1C(=O)[C@H]2[C@@H](/C=C/c3ccccc3)N3C(=O)CN(Cc4ccccc4)C(=O)[C@@]3(Cc3ccccc3)[C@H]2C1=O,-15.4% (inactive),
Cc1cc(C(=O)NNS(=O)(=O)c2ccccc2C(F)(F)F)nn1C(C)(C)C,-11.6% (inactive),
CCn1cc(/C=C(\NC(=O)c2cc(OC)c(OC)c(OC)c2)C(=O)N2CCN(C)CC2)c2ccccc21,1.95% (inactive),
CCOc1ccc2nc(Nc3nc4ccc(NC(C)=O)cc4s3)sc2c1,,10.3 µM (active)
C[C@@H](O)c1nc2ccccc2n1N,10.4% (inactive),
COc1cccc2cc(C(=O)N3CCN(C(=O)c4ccccc4)CC3)c(=O)oc12,4.28% (inactive),
COc1ccc(CCN2CC(C(=O)OCC(=O)NCc3ccccc3Cl)CC2=O)cc1OC (stereo unspecified),26.6% (inactive),
O=C(Nc1ccn(Cc2ccccc2F)n1)c1ccc(COc2ccc(Cl)cc2Cl)o1,,25.9 µM (active)
Brc1ccc(CSc2ccc(-c3ccco3)nn2)cc1,5.7% (inactive),
CN(c1ccccc1)S(=O)(=O)c1ccc(Cl)c(C(=O)NCCc2c[nH]c3ccccc23)c1,,8.2 µM (active)
NC(=O)c1ncn([C@@H]2O[C@H](CNCc3cnc(N4CCOCC4)s3)[C@@H](O)[C@H]2O)n1,-4.59% (inactive),
O=C(Nc1ncccc1O)c1ccc(C(=O)c2ccccc2)cc1,,23.1 µM (active)
COc1cccc(CNC(=O)CCC(=O)N2CC3CCCN3c3ccccc32)c1 (stereo unspecified),,16.4 µM (active)
COc1ccc(S(=O)(=O)N2CCC(C(=O)NCCC(=O)NCCc3cccc(F)c3)CC2)cc1,-27% (inactive),
Cc1ccc(/C(N)=N/OC(=O)COc2ccc(Cl)c(C)c2)cc1,-38.7% (inactive),
CC1CCN(c2ccc(S(=O)(=O)Nc3cc(C(=O)O)cc(C(=O)O)c3)cc2[N+](=O)[O-])CC1,4.27% (inactive),
CCOc1cc(/C=N/NC(=O)c2c(C)nc3ccc(Cl)cn23)ccc1O,,8.2 µM (active)
CCOC(=O)CSc1nc2sc3c(c2c(=O)[nH]1)CC(C)(C)OC3,-25.4% (inactive),

SMILES,"activity change, negative = growth inhibition",Potency
Cc1ccc(SCC(=O)NNC(=O)c2ccc(S(C)(=O)=O)cc2)cc1,-6.08% (inactive),
COc1cc(/C=C2/C(=O)NN(c3ccc(F)cc3)C2=O)cc([N+](=O)[O-])c1O,-2.19% (inactive),
O=C(Nc1cccc(Cl)c1)c1cncn1-c1ccc(F)cc1,-3.19% (inactive),
Cn1c(CNC(=O)c2ccco2)nnc1SCC(=O)N1CCN(c2ccccc2)CC1,0.952% (inactive),
CSc1nnc(SCc2nc3sc(C(=O)O)c(C)c3c(=O)[nH]2)s1,12.7% (inactive),
Cc1nc(N2CCCC2C(=O)O)c2oc3ccccc3c2n1 (stereo unspecified),1.8% (inactive),
CCOc1ccc(CCNC(=O)COC(=O)C2CCN(c3ccc(C(F)(F)F)cn3)CC2)cc1OCC,-27.3% (inactive),
N=C1C(c2nc3ccccc3s2)=C(O)CN1NC(=O)c1ccc([N+](=O)[O-])cc1,,23.1 µM (active)
COc1ccc(OC)c(C(C)NC(=S)Nc2ccc(S(=O)(=O)Nc3ncccn3)cc2)c1 (stereo unspecified),1.85% (inactive),
Cc1ccc(/C=C2\SC(=S)N(CCC(=O)Nc3ccc(O)cc3)C2=O)cc1,-12.5% (inactive),
COc1ccc(C(O)(C2CCCCC2)C(CN2CCCC2)c2ccccc2)cc1 (stereo unspecified),,18.4 µM (active)
CCOc1ccc2[nH]c(=O)c(C(c3nnnn3CCOC)N3CCOCC3)cc2c1 (stereo unspecified),5.67% (inactive),
CC(CNC(=O)Cn1cnc2c(OCc3ccccc3)ncnc21)c1ccccc1 (stereo unspecified),-19.5% (inactive),
Cc1occc1C(=O)Nc1cccc(S(=O)(=O)N2CCOCC2)c1,-21.2% (inactive),
CCOC(=O)NNC(=O)c1ccc(Cl)cc1,-8.72% (inactive),
CN(Cc1ccccc1)S(=O)(=O)c1nnc(NC(=O)c2ccccc2F)s1,-2.67% (inactive),
O=c1ccc(-c2ccc(S(=O)(=O)Nc3ccccc3)o2)n[nH]1,-10.7% (inactive),
CC(=O)c1cccc(NC(=O)Nc2ccc(C)cc2)c1,-22.1% (inactive),
Cc1ccc(S(=O)(=O)N2CCC(C(=O)NCC3CCCO3)CC2)cc1 (stereo unspecified),0.855% (inactive),
CCNC(=O)N(CC)C[C@H]1N[C@@](CC)(C(=O)OC)[C@H]2C(=O)N(Cc3ccccc3)C(=O)[C@@H]12,30.1% (inactive),
CCN(CC(=O)Nc1c(F)cccc1F)C(=O)c1cnc(C)cn1,2.58% (inactive),
Cc1c(NC(=O)c2coc(=O)c(Br)c2)c(=O)n(-c2ccccc2)n1C,,4.11 µM (active)

SMILES,"activity change, negative = growth inhibition",Potency
COC(=O)[C@@H]1C[C@@]2(O)[C@H](O)[C@H](O)[C@H](O)C[C@H]2N1Cc1ccc(C)s1,2.33% (inactive),
CCc1ccccc1NC(=O)c1cccs1,-14% (inactive),
CCCc1c(C(=O)Nc2ccc(F)cc2)cnn1-c1ccccc1,,14.6 µM (active)
O=C1CC2(CCCC2)C(=O)N1CN1CCN(S(=O)(=O)c2ccc(F)cc2F)CC1,-2.62% (inactive),
COc1ccc(C(=O)NC2CC2)cc1OC1CCN(C/C=C/c2ccccc2)CC1,,23.1 µM (active)
COc1ccc(OCC(O)CN(C)C(=O)C(C)Oc2ccccc2)cc1 (stereo unspecified),-27.4% (inactive),
CC1Cc2ccccc2N1CC(=O)Nc1ccc(S(N)(=O)=O)cc1 (stereo unspecified),-10.1% (inactive),
COc1ccccc1NC(=O)COC(=O)c1ccccc1SCC(=O)N1CCCC1,-5.43% (inactive),
CCCc1nc2c([nH]1)C(c1cccnc1)C(C#N)=C(N)O2 (stereo unspecified),-10.3% (inactive),
O=C(OCCN1C(=O)c2ccccc2C1=O)[C@@H]1CC(O)CN1S(=O)(=O)c1ccccc1[N+](=O)[O-] (stereo partly specified),4.14% (inactive),
COc1cc(C(C)=O)ccc1OC(=O)CN1C(=O)c2ccccc2C1=O,-26% (inactive),
C[C@@H]1CCCCO[C@H](CN(C)Cc2ccccc2)[C@@H](C)CN([C@H](C)CO)C(=O)c2cc(NS(=O)(=O)c3ccc(Cl)cc3)ccc2O1,,16.4 µM (active)
COCCCNC(=O)Cn1cc(/C=C(\C#N)C(=O)N2CCN(c3ccccc3)CC2)c2ccccc21,-35.8% (inactive),
c1cncc(-c2nnc3n2C2(CCCCC2)Cc2ccccc2-3)c1,-8.67% (inactive),
COC(=O)c1ccc(Cc2ccccc2)o1,-14% (inactive),
CCc1cccc(CC)c1NC(=S)Nc1ccc2cn[nH]c2c1,-26.7% (inactive),
O=S(=O)(Nc1ccccc1)c1ccc(NS(=O)(=O)c2cccs2)cc1,-2.38% (inactive),
CCOC(=O)N1CCN(C(=O)C2CC(c3ccc(F)cc3)=NO2)CC1 (stereo unspecified),-2.5% (inactive),
CCOc1ccccc1NC(=O)C1=C(C)Nc2ncnn2C1c1ccc(NC(C)=O)cc1 (stereo unspecified),-21% (inactive),
COCCCNC(=O)[C@H]1N2C(=O)c3ccccc3C2SC1(C)C (stereo partly specified),0.674% (inactive),
COc1ccc2c(c1)CCC/C2=N\OC(=O)c1ccccc1F,-24.6% (inactive),
Cc1cc(N2CCN(c3cccc(C(F)(F)F)c3)CC2)n2nc(-c3ccccc3)nc2n1,0.913% (inactive),

SMILES,"activity change, negative = growth inhibition",Potency
Cc1ccnc(NC(=O)CNC(=O)c2ccccc2)c1,5.46% (inactive),
COc1cccc(C(=O)N(Cc2cccc(Cl)c2)Cc2ccco2)c1,,14.6 µM (active)
CCc1ccccc1NC(=O)[C@@H]1CCC(=O)N1C1OC(=O)c2c1ccc(OC)c2OC (stereo partly specified),4.6% (inactive),
CCC(=O)Nc1cccc(NC(=O)c2cccnc2)c1,7.17% (inactive),
COc1ccc(CCNC(=O)CSc2nnc3ccc(-c4ccncc4)nn23)cc1,3.54% (inactive),
OCCCC1CCCCN1Cc1nc(Cc2ccccc2Cl)no1 (stereo unspecified),10.4% (inactive),
O=C(Nc1cccnc1)c1cc(Cl)ccc1Cl,14.2% (inactive),
C/C=C(/C)C(=O)Nc1cccc(C2=NOC3(C2)C[C@@H](C(N)=O)N(C(=O)C2(C)CC2)C3)c1 (stereo partly specified),-16.5% (inactive),
O=[N+]([O-])c1ccc(Oc2ccc(F)cc2Br)c2ccncc12,,23.1 µM (active)
CCOc1ccc(-c2nc(N)ncc2-c2ccccc2OC)c(O)c1,-77.4% (inactive),
O=C(Nc1nc2ccc(F)cc2s1)c1nc(SCc2ccccc2F)ncc1Cl,-6.24% (inactive),
CCN(CC)c1ccc2cc(C(=O)O)c(=O)oc2c1,-13.5% (inactive),
CN(Cc1ccc(F)cc1)C(=O)COc1ccc2ccccc2c1,-15.6% (inactive),
COCCCNC(=O)Cc1ccc(-n2c(C)nc3cccnc32)cc1,-5.57% (inactive),
Cc1ccc(CNC(=O)CCNC(=O)Cn2ccc3ccccc3c2=O)cc1,-6.74% (inactive),
COc1cc(-c2nc(-c3ccncc3)no2)cc(OC)c1OC,0.674% (inactive),
COc1ccc(OC)c(-n2nnc(-c3nc(-c4cc(OC)c(OC)c(OC)c4)no3)c2C)c1,-28.3% (inactive),
CN(CCc1ccccn1)C1CCCN(S(=O)(=O)c2ccccc2Cl)C1 (stereo unspecified),-16.2% (inactive),
O=C(Nc1cc(S(=O)(=O)Nc2ccc(Cl)cc2)ccc1O)c1ccc(F)cc1F,,13 µM (active)
Clc1ccc(C2CC(c3cccs3)n3ncnc3N2)cc1Cl (stereo unspecified),-22% (inactive),
CS(=O)(=O)n1nc(-c2ccco2)nc1N,-3.7% (inactive),
COc1cc(=O)n2c(c1C(=O)NC(C)c1ccco1)CCN(Cc1cc(C)cc(C)c1)CC2 (stereo unspecified),-11.3% (inactive),

SMILES,"activity change, negative = growth inhibition",Potency
CCCCN1CC(C)(C)[C@H](CC(=O)Nc2ccc(Br)cc2)C1=O,,16.4 µM (active)
Cc1ccc(-n2ccc(=O)c(C(=O)O)n2)cc1,-6.98% (inactive),
COC(=O)[C@H](Cc1ccccc1)NC(=O)N1CC(C)OC(C)C1 (stereo partly specified),12% (inactive),
COC(=O)C(Cc1c[nH]c2ccccc12)NC(=O)CCNC(=O)c1ccco1 (stereo unspecified),-2.46% (inactive),
O=S(=O)(c1ccc(Br)cc1)n1ccc2ccccc21,,18.4 µM (active)
CO[C@]1(NC(=O)CSC(F)F)C(=O)N2C(C(=O)O)=C(CSc3nnnn3CCO)CO[C@H]21,-3.78% (inactive),
COc1cccc(Cn2c(=O)c(CCc3ccccc3)nc3cnc(N(C)C)nc32)c1,-6.83% (inactive),
O=C1c2cccc3c([N+](=O)[O-])ccc(c23)C(=O)N1CC1CCCO1 (stereo unspecified),,5.8 µM (active)
CCOC(=O)C1=C(c2ccccc2)N=C2SCC(=O)N2C1c1ccc(O)c(OC)c1 (stereo unspecified),-16.8% (inactive),
CN(C)c1ccc(/C=N/N(Cc2ccccc2)c2ccccc2)cc1,5.64% (inactive),
CCN(Cc1ccncc1)C(=O)CCc1ccccc1,-10.6% (inactive),
NNC(=O)CNC(c1ccccc1)c1cc(Cl)ccc1NC(=O)c1ccccc1 (stereo unspecified),-9.24% (inactive),
CCN(C(=O)COC(=O)C1CCN(S(=O)(=O)c2ccc(C)c(C)c2)CC1)C1CCS(=O)(=O)C1 (stereo unspecified),-4.69% (inactive),
CCN(CC)S(=O)(=O)c1ccc2nc(COC(=O)c3n[nH]c4ccccc34)[nH]c2c1,-17.7% (inactive),
Cc1nc(NCc2ccccc2)c(C(N)=O)c2c1COC(C)(C)C2,-11.4% (inactive),
COc1cccc(NC(=O)CN(C)C(=O)c2cc(C3CC3)nn2-c2ccccc2)c1,-5.3% (inactive),
O=C(O)c1ccc2c(=O)n3c(nc2c1)/C(=C/c1ccc(Cl)c([N+](=O)[O-])c1)CC3,-11% (inactive),
Cc1ccc(C(=O)N2CCC(n3nccc3NC(=O)Nc3cccc(F)c3)CC2)cn1,10.4% (inactive),
